The source made the active and inactive calls. Unless noted, calls follow the shape of the dose curve; as a rule, active = well fitted curve in the direction sought with a large enough effect in the repeat runs; inconclusive = weak or mixed curves; inactive = no such curve, though single readings can be large; an effect the other way counts as inactive or inconclusive.

25 compounds from PubChem BioAssay (Tox21) can be followed below.

The nature of experiment [1]: qHTS assay to identify small molecule antagonists of the thyroid receptor (TR) signaling pathway - cell viability counter screen (AID 743064). Also: nearly all actives have a fitted effect of over 50% in size. Also: potency is read from the fitted curve at half-maximal effect. A digest of the protocol:
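In-well cytotoxicity read by CellTiter-Fluor (30 min, 37 C) following 23.5 h exposure of GH3 cells bearing a TRE-luciferase sensor. Compounds were added alongside 1 nM (final) T3 to drive TR transactivation.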
Background: qHTS replaces the single test concentration by a dilution series.

Experiment [2] is described as follows: qHTS assay to identify small molecule antagonists of the thyroid receptor (TR) signaling pathway (AID 743065). Also: nearly all actives have a fitted effect of over 55% in size. Also: potency is read from the fitted curve at half-maximal effect. The method, boiled down: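 GH3.TRE-Luc rat pituitary cells carrying two TR response elements driving luciferase were plated for 4 h, given compound plus 1 nM T3 (final), and incubated 23.5 h at 37 C. ONE-Glo luminescence measured reporter inhibition; CellTiter-Fluor fluorescence tracked cytotoxicity.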

Experiment [3] concerns thyroid hormone receptor (rat, GH3 cells). The experiment in a line: qHTS assay to identify small molecule agonists of the thyroid receptor (TR) signaling pathway (AID 743066; calls by dose curve).
Experiment [4] is described as follows: qHTS assay to identify small molecule antagonists of the estrogen receptor alpha (ER-alpha) signaling pathway - cell viability counter screen (AID 743074; calls by dose curve;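 also: HEK293 cells carrying ER-alpha-UAS-bla reporter stimulated with 17beta-estradiol; nearly all actives have a fitted effect of over 45% in size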; also: potency is read from the fitted curve at half-maximal effect).
Experiment [5] in a line: qHTS assay to identify small molecule antagonists of the estrogen receptor alpha (ER-alpha) signaling pathway using the BG1 cell line - cell viability counter screen (AID 743081).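 Also: compound given together with 17beta-estradiol as the ER stimulus; nearly all actives have a fitted effect of over 45% in size.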 Also: potency is read from the fitted curve at half-maximal effect.
Experiment [6] deals with Estrogen receptor (Homo sapiens) (UniProt P03372). The experiment in a line: qHTS assay to identify small molecule agonists of the estrogen receptor alpha (ER-alpha) signaling pathway using the BG1 cell line (AID 743079). Also: nearly all actives have a fitted effect of over 20% in size. Also: potency is read from the fitted curve at half-maximal effect. As to conditions: BG1Luc4E2 cells, ERE-luciferase agonist, 22 h; activation: at 70.3 µM (top of the series).
Another experiment concerns the target Aromatase (Homo sapiens) (UniProt P11511). The experiment in a line: qHTS assay to identify aromatase inhibitors (AID 743083). Also: nearly all actives have a fitted effect of over 55% in size.
In experiment [7] the target is Estrogen receptor (Homo sapiens) (UniProt P03372). The experiment in a line: qHTS assay to identify small molecule agonists of the estrogen receptor alpha (ER-alpha) signaling pathway (AID 743075; calls by dose curve;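 also: HEK293 GripTite cells with ER-alpha and UAS-driven beta-lactamase reporter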; also: potency is read from the fitted curve at half-maximal effect).
A short description of experiment [8]: qHTS assay to identify small molecule antagonists of the estrogen receptor alpha (ER-alpha) signaling pathway using the BG1 cell line (AID 743080; calls by dose curve;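 also: BG1 cells stimulated with 17beta-estradiol alongside compound; nearly all actives have a fitted effect of over 25% in size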). The method, boiled down:
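After 5 days in phenol-red-free 10% charcoal-stripped FBS medium, BG1-Luc-4E2 cells were seeded, left 24 h at 37 C, co-treated with compounds and 17beta-estradiol for 21.5 h, then assayed for viability and luciferase.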

Sequence of Estrogen receptor (Homo sapiens) (P03372 whole entry, looked up): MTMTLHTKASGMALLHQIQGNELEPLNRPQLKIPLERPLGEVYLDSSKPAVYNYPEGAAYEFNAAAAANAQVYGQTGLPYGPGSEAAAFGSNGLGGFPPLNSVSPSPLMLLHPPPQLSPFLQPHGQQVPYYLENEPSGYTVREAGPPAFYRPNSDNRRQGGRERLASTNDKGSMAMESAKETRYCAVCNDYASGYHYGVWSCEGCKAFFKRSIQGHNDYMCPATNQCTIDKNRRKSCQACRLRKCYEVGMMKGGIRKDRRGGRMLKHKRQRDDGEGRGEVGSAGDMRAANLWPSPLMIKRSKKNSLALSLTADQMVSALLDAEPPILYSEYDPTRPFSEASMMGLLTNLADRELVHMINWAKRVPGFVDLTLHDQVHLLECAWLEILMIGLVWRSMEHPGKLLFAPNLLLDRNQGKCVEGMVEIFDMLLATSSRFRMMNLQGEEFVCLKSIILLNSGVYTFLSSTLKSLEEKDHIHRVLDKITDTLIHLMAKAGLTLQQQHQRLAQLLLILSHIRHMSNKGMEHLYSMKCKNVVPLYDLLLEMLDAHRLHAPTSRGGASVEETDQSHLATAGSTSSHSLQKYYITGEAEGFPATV
Sequence of Aromatase (Homo sapiens) (P11511 whole entry, looked up): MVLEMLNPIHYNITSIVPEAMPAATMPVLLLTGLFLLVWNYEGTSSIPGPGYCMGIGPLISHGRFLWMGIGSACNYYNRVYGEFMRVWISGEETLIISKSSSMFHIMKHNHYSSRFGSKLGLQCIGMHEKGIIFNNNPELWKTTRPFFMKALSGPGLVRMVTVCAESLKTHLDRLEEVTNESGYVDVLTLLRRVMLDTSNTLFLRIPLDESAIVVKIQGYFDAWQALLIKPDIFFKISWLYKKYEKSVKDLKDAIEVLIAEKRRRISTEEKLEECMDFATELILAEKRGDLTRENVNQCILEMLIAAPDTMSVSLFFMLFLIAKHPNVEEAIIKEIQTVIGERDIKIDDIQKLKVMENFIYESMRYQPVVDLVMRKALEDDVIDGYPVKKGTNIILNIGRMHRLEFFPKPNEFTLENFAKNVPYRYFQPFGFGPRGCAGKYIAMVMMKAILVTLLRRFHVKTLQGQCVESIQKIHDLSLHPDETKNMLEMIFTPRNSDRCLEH

`O=[n+]1ccn([O-])c2ccccc21`: the Potency entry in [1], in [2], in experiment [3], in experiment [4] and in experiment [5] was “inactive” in each case.

As to `CC(C)(C)CC(=O)OCC(=O)[C@@]12OC(C)(C)O[C@@H]1C[C@H]1[C@@H]3CCC4=CC(=O)C=C[C@]4(C)[C@@]3(F)[C@@H](O)C[C@@]12C`, the Potency result (in experiment [1]; in [2]; in experiment [3]; in [4]; in experiment [6]; with Aromatase (Homo sapiens)) was “inactive” in each case.

In the case of `C[C@]12CCC(=O)C=C1CC[C@@H]1[C@@H]2[C@@H](O)C[C@@]2(C)[C@H]1CC[C@]2(O)C(=O)COP(=O)(O)O`, the Potency entry (in experiment [1]; in [2]; in experiment [3]; in experiment [4]; in experiment [5]; with Aromatase (Homo sapiens)) was “inactive” throughout. Besides, in experiment [6], the Potency was 29.8 µM (active).

With `O=C1N=C2SCCN2C(=O)C1Cc1ccc(Cl)cc1` (stereo not drawn), the Potency result in [1], in experiment [2], in [3], in [4] and in experiment [5] was “inactive” each time.

For `C=C1CC2C3CCC4=CC(=O)C=C[C@]4(C)[C@@]3(F)[C@@H](O)C[C@]2(C)[C@@]1(O)C(=O)COC(C)=O` (stereo partly drawn), the Potency result (in experiment [1]; in experiment [2]; in experiment [3]; in [4]; in [7]; with Aromatase (Homo sapiens)) was “inactive” each time.

Regarding `CS(=O)(=O)Nc1cc2occ(NC=O)c(=O)c2cc1Oc1ccccc1`, the Potency entry (in experiment [1]; in experiment [2]; in experiment [3]; in experiment [4]; in [5]; with Aromatase (Homo sapiens)) was “inactive” in each case.

With `COc1ccc(CC2c3cc(OC)c(OC)cc3CC[N+]2(C)CCC(=O)OCCCCCOC(=O)CC[N+]2(C)CCc3cc(OC)c(OC)cc3C2Cc2ccc(OC)c(OC)c2)cc1OC` (stereo not drawn), the Potency result (in experiment [1]; in experiment [2]; in experiment [3]; in [4]; in [5]; with Aromatase (Homo sapiens)) was “inactive” in each case.

`CCN(CC)CCOc1ccccc1OC`: the Potency entry (in [1]; in [2]; in experiment [3]; in experiment [4]; in experiment [5]; in the experiment with Aromatase (Homo sapiens)) was “inactive” each time.

In the case of `CC[C@H](C)[C@@H]1NC(=O)[C@H](Cc2ccc(O)cc2)NC(=O)[C@@H](N)CSSC[C@@H](C(=O)N2CCC[C@H]2C(=O)N[C@@H](CC(C)C)C(=O)NCC(N)=O)NC(=O)[C@H](CC(N)=O)NC(=O)[C@H](CCC(N)=O)NC1=O`, the Potency result in experiment [1], in experiment [2], in [3], in experiment [4], in [8] and in experiment [5] was “inactive” each time. In the experiment with Aromatase (Homo sapiens), the Potency entry is “inactive”.

With `CC(C)C[C@H](NC(=O)[C@@H](Cc1c[nH]c2ccccc12)NC(=O)[C@H](Cc1ccc(O)cc1)NC(=O)[C@H](CO)NC(=O)[C@H](Cc1c[nH]c2ccccc12)NC(=O)[C@H](Cc1cnc[nH]1)NC(=O)[C@@H]1CCC(=O)N1)C(=O)N[C@@H](CCCN=C(N)N)C(=O)N1CCC[C@@H]1C(=O)NCC(N)=O`, the Potency entry (in [1]; in experiment [2]; in experiment [3]; in [4]; in experiment [5]; in the experiment with Aromatase (Homo sapiens)) was “inactive” in each case.

Consider `CCCOc1ccc2nc(NC(=O)OC)sc2c1`, for which the results for the Potency in [1] and in [2] were 10.6 µM (active) and 2.37 µM (active), respectively. The Potency result (in experiment [3]; in experiment [4]; in experiment [5]; with Aromatase (Homo sapiens)) was “inactive” throughout.

In the case of `NC(=O)OC[C@@H]1[C@H](NC(=O)/C(=N\OCC(=O)O)c2csc(N)n2)C(=O)N1S(=O)(=O)O`, the Potency entry in experiment [1], in experiment [2], in experiment [3], in experiment [4] and in experiment [5] was “inactive” throughout.

As to `Cc1ccccc1CNc1ncnc2c1ncn2[C@@H]1O[C@H](CO)[C@@H](O)[C@H]1O`, the Potency result in experiment [1], in experiment [2], in experiment [3], in experiment [4], in experiment [6] and in [8] was “inactive” throughout. Also, in [5], the Potency result was “inactive”.

Regarding `O=C(NNCNNC(=O)c1ccncc1)c1ccncc1`, the Potency result (in experiment [1]; in experiment [2]; in [3]; in [4]; in experiment [5]; with Aromatase (Homo sapiens)) was “inactive” in each case.

In the case of `Cc1c(N)nc(C(CC(N)=O)NCC(N)C(N)=O)nc1C(=O)NC(C(=O)NC(C)C(O)C(C)C(=O)NC(C(=O)NCCc1nc(-c2nc(C(=O)NCCCN[C@@H](C)c3ccccc3)cs2)cs1)C(C)O)C(O[C@@H]1O[C@@H](CO)[C@@H](O)[C@H](O)[C@@H]1O[C@H]1O[C@H](CO)[C@@H](O)[C@H](OC(N)=O)[C@@H]1O)c1cnc[nH]1` (stereo partly drawn), the Potency in experiment [1] was 1.68 µM (active); in experiment [2] it was 3.76 µM (active). In addition, the Potency result in experiment [3], in experiment [4] and in experiment [5] was “inactive” throughout.

Turning to `OC1OC[C@@H](O)[C@H](O)[C@@H]1O` (stereo partly drawn), the Potency result (in experiment [1]; in [2]; in experiment [3]; in experiment [4]; in experiment [5]; in the experiment with Aromatase (Homo sapiens)) was “inactive” each time.

In the case of `C[C@H]1C[C@@H]2[C@H]([C@@H](O)C[C@@]3(C)[C@H]2CC[C@]3(O)C(=O)COC(=O)CCC(=O)O)[C@@]2(C)C=CC(=O)C=C12`, the Potency entry (in [1]; in experiment [2]; in [3]; in experiment [5]; in the experiment with Aromatase (Homo sapiens)) was “inactive” throughout. In experiment [4], the Potency was 10.7 µM (active).

For the compound `O=C(O)c1cc2ccccc2c(Cc2c(O)c(C(=O)O)cc3ccccc23)c1O`, the Potency entry (in experiment [1]; in [2]; in experiment [3]; in experiment [4]; with Aromatase (Homo sapiens)) was “inactive” throughout.

Turning to `CO[C@H]1C=CO[C@@]2(C)Oc3c(C)c(O)c4c(O)c(c5c(nc6cc(C)ccn65)c4c3C2=O)NC(=O)/C(C)=C\C=C[C@H](C)[C@H](O)[C@@H](C)[C@@H](O)[C@@H](C)[C@H](OC(C)=O)[C@@H]1C`, the Potency result in experiment [1], in experiment [2], in experiment [3] and in experiment [5] was “inactive” each time.

With `O=C(O)c1c(Cl)c(Cl)c(Cl)c(Cl)c1-c1c2cc(I)c(=O)c(I)c-2oc2c(I)c(O)c(I)cc12`, the Potency in experiment [1], in experiment [2] and in experiment [5] was 23.7 µM (active) throughout. In addition, the Potency entry (in experiment [3]; in experiment [7]; in experiment [8]; with Aromatase (Homo sapiens)) was “inactive” throughout.

In the case of `O=C(/C=C/c1cccc(F)c1)NC1CC1`, the Potency result (in [1]; in experiment [2]; in experiment [3]; in experiment [4]; in experiment [5]; in the experiment with Aromatase (Homo sapiens)) was “inactive” throughout.

In the case of `Cc1ncc(C[n+]2csc(CCOP(=O)(O)OP(=O)(O)O)c2C)c(N)n1`, the Potency entry (in experiment [1]; in [2]; in [3]; in [4]; in experiment [5]; in the experiment with Aromatase (Homo sapiens)) was “inactive” each time.

In the case of `CCC(C)C(C(=O)OCC[N+](C)(CC)CC)c1ccccc1` (stereo not drawn), the Potency entry (in [1]; in [2]; in experiment [3]; in experiment [4]; in experiment [5]; in the experiment with Aromatase (Homo sapiens)) was “inactive” each time.

Consider `CC(=O)O[C@H]1CC[C@@]2(C)C(=CC[C@H]3[C@@H]4CC[C@H](C(C)=O)[C@@]4(C)CC[C@@H]32)C1`, for which the Potency result (in experiment [1]; in [2]; in experiment [3]; in [8]; in experiment [5]; with Aromatase (Homo sapiens)) was “inactive” in each case. Besides, the Potency in experiment [7] was 16.9 µM [inconclusive] (active).

As to `CN(CCO)CC(O)Cn1cnc2c1c(=O)n(C)c(=O)n2C` (stereo not drawn) (tested in a mixture with another compound), the Potency result (in experiment [1]; in [2]; in experiment [3]; in experiment [4]; in experiment [5]; in the experiment with Aromatase (Homo sapiens)) was “inactive” throughout.
